# High-throughput results (PubChem BioAssay)
# Hits are enriched below; roughly 17% of the tested compounds scored in any of these assays.
# DT40 TDP1 no CPT: qHTS for Inhibitors of human tyrosyl-DNA phosphodiesterase 1 (TDP1): qHTS in cells in absence of CPT; DT40 Tdp1-/- hTDP1 cells, no CPT, ATP luminescence, 48 h; 15% of 420,000 active; Potency, µM (top dose mostly 46.2 µM), without a hit: at the highest dose activity change, negative = growth inhibition, hits mostly inhibitors; note: % is set by controls: 0 for no effect and ±100 for the full control effect; nearly all actives have a fitted effect of over 55% in size
#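 Stably hTDP1-transfected Tdp1-null chicken DT40 cells were treated with library compounds minus camptothecin and grown for at least 48 hr at 37 °C, after which cellular ATP was quantified by luminescence.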
# HT1080 IDH1KD tx: toxicity to HT-1080 IDH1 knockdown cells (counter line) | HT-1080 IDH1 knockdown viability, ATP luminescence, 48 h | Potency, µM (series often up to 46.1 µM), without a hit: top-dose activity, negative = toxicity, most hits filed as cytotoxic | 2% of 360,000 active | AID 686971;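 note: 0% = DMSO wells and -100% = cell-free medium wells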
#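 After a 2 h attachment period, IDH1KD HT-1080 cells took pin-transferred compound for 48 h at 37 °C; ATP-based luminescence after 10 min room-temperature reagent incubation reported viability.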
# TDP1 cell CPT: DT40-hTDP1 cell growth loss with CPT. chicken DT40 Tdp1-/-;hTDP1 cells + 20 nM CPT, ATP luminescence, 48 h. 12% of 420,000 active. Potency, µM (doses to about 46.2 µM), inactives show at the top dose activity change, negative = growth inhibition, actives largely listed as inhibitors; note: % is set by controls: 0 for no effect and ±100 for the full control effect; nearly all actives have a fitted effect of over 55% in size
#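 Chicken DT40 Tdp1-/- cells complemented with human TDP1, 400 cells/well, exposed to compounds plus 20 nM camptothecin for at least 48 h at 37 C; viability read as ATP content by CellTiter-Glo luminescence.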
# TGFb SMAD3 inh: TGF-b pathway inhibition; HepG2 CAGA-GFP TGF-b/SMAD3 reporter, GFP fluorescence, 18 h; TGF-beta stimulated, 500 pg/mL final; Potency, µM (series often up to 46.1 µM), without a hit: top-dose activity, negative = inhibition, actives largely listed as inhibitors; 1.2% of 410,000 active; note: % is set by controls: 0 for no effect and ±100 for the full control effect; nearly all actives have a fitted effect of over 65% in size
#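 Cell-based qHTS in HEPG2 carrying a CAGA-GFP Smad reporter; compounds added before 500 pg/mL final TGF-beta, 18 h incubation at 37 degrees C, GFP fluorescence quantified per cell by imaging cytometry.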
# HepG2 tox: counter-screen for TGF-b inhibitors: cytotoxicity in HepG2 cells; HepG2 CAGA-GFP viability, ATP luminescence, 18 h; Potency, µM (titrated, usually from 46.1 µM), for inactives: top-dose activity change, negative = cytotoxicity, actives largely listed as cytotoxic; 0.76% of 410,000 active; AID 588856
#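 HepG2 CAGA-GFP cells (1000/well, DMEM with 1% FBS) received compound, then TGF-beta at 500 pg/mL final, and were incubated 18 hours at 37 degrees C. Viability was read by CellTiter-Glo luminescence. Media-only wells were set as complete cell-killing and DMSO as no toxicity.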
# HT1080NT lethal: kills 2HG-producing HT-1080-NT fibrosarcoma cells; HT-1080-NT fibrosarcoma viability, CellTiter-Glo ATP luminescence, 48 h; Potency, µM (series often up to 46.1 µM), for the others: top-dose activity, negative = less viability, most hits filed as cytotoxic; 1.6% of 360,000 active; AID 686970;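 note: NT is the 2HG producing partner of a matched IDH1 knockdown line; 0% = DMSO-treated cells and -100% = media-only wells without cells; nearly all actives have a fitted effect of over 55% in size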
#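 HT-1080-NT; 750 cells/well; 5% FBS RPMI; 48 h compound, 37 degrees C; CellTiter-Glo luminescence; curve fitting and curve-class assignment.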
# * marks the source's active call; other numbers are inactive results; ? = inconclusive; . = not tested or not shown. Calls come from the whole dose curve; as a rule, active = well fitted curve in the direction sought with a large enough effect; inconclusive = small, poorly fitted or top-dose-only effect, or another doubt; inactive = no such curve, though single readings can be large; an effect the other way counts as inactive or inconclusive. Potency is the fitted concentration of half-maximal effect.
SMILES,DT40 TDP1 no CPT,HT1080 IDH1KD tx,TDP1 cell CPT,TGFb SMAD3 inh,HepG2 tox,HT1080NT lethal
O=S(=O)(c1ccc(Cl)cc1)N1CCc2ccccc21,14.6µM*,10.3%,?,-20.3%,-10.8%,5.6%
COc1cc(NC(=O)N2CCC3(CC2)Nc2cc(F)ccc2-n2cccc23)cc(OC)c1OC,25.9µM*,.,16.4µM*,?,-17.5%,.
CCN(CCO)c1nc(N2CCCCC2)c2cnn(C)c2n1,?,-5.5%,-22.7%,-8.5%,-11.9%,2.0%
COc1cc(OC)c(NC(=O)c2nn(-c3ccc(C)cc3)c(=O)c3c2c2ccccc2n3C)cc1Cl,-0.7%,.,8.3%,-7.4%,-0.7%,.
COCCn1c(SCC(=O)NN2C(=O)NC(C)(c3ccccc3)C2=O)nnc1-c1ccncc1 (stereo unspecified),-3.8%,0.0%,-7.3%,5.4%,-12.1%,2.4%
COc1cccc(-c2nn3c(-c4cc(C)[nH]n4)nnc3s2)c1,11.2µM*,-4.0%,15.8µM*,-20.7%,-4.8%,9.9%
CC(C)(C)NC(=O)[C@]1(C)CCC[C@@]2(C)C3CC[C@@]4(C)C[C@]3(CCC21)CC4=O (stereo partly specified),-24.5%,0.8%,?,-3.8%,-23.8%,3.7%
COc1ccc(C)cc1NC(=O)CO/N=C(\N)CC(=O)NC1CCCCC1,3.8%,2.6%,1.0%,-21.0%,-4.4%,2.4%
CSCCOC(=O)C1=C(C)Nc2ccc(C)cc2S1,16.4µM*,-8.8%,20.6µM*,-19.1%,-26.6%,-7.6%
Oc1ccc(CNc2ccccc2F)c2cccnc12,2.06µM*,?,2.06µM*,7.08µM*,-24.1%,?
COc1ccc(CCN(C)Cc2ccc(OCc3ccccc3)c(OC)c2)cc1OC,?,?,?,4.0%,-32.9%,?
O=C1C=C(c2ccc3ncccc3c2)C[C@@H](c2ccc(Cl)cc2)C1,?,-28.8%,23.1µM*,?,-30.1%,?
COc1ccc(C(=O)N(C)[C@H]2C[C@H]3c4[nH]c5ccccc5c4CCN3C(=O)[C@H]2CO)cc1,?,0.2%,-16.9%,4.0%,2.0%,-3.3%
COc1ccc(-c2ccc(=O)n(CC(=O)Nc3ccccc3C(F)(F)F)n2)cc1,-11.7%,.,-9.4%,-2.8%,-23.2%,.
CCOc1cc(/C=N/NC(=O)c2cc(-c3cccnc3)nc3ccccc23)ccc1O,6.51µM*,-2.3%,-28.5%,35.0%,-0.4%,-6.8%
CCCc1cnc2c(c1SCC(=O)N1CCC(C)CC1)c(=O)n(C)c(=O)n2C,20.6µM*,.,16.4µM*,-27.9%,-27.8%,.
O=C1NC[C@H](CCCCN2C[C@H](Cc3ccc(O)cc3)N(CCc3ccccc3)C(=O)C2=O)N(CCC2CCCCC2)C1=O,-2.8%,10.4%,5.6%,.,.,15.8%
CCOC(=O)c1c[nH]c2c([N+](=O)[O-])cc(OC)cc2c1=O,16.4µM*,?,7.31µM*,-8.6%,-16.6%,-12.8%
COc1ccc(N2CCN(C(CNC(=O)C(=O)NCc3cccnc3)c3cccnc3)CC2)cc1 (stereo unspecified),?,.,?,7.1%,-4.3%,.
Cn1ncc(Cl)c1C(=O)N1CCC(Cc2ccccc2)CC1,-10.0%,-5.4%,-13.9%,-28.1%,2.7%,9.9%
Cc1cccc(NC(c2ccccc2F)c2ccc3ccc(C)nc3c2O)n1 (stereo unspecified),23.1µM*,.,?,?,-0.1%,.
CNc1ccc2ncc(-c3ccccc3C(C)=O)n2n1,?,10.5%,-18.7%,-8.1%,6.6%,5.8%
CCOC(=O)C1CCCN(C(=O)Cn2ncc3c(C)n(Cc4ccccc4F)c(C)c3c2=O)C1 (stereo unspecified),18.4µM*,.,25.9µM*,?,-61.5%,.
Cc1ccccc1NC(=O)Nc1nnc(N(C)Cc2ccccc2)s1,16.4µM*,.,?,-15.7%,-22.9%,.
C/C(=N\NC(=O)C1CC1c1ccccc1)c1cccc([N+](=O)[O-])c1 (stereo unspecified),?,-13.9%,?,11.2µM*,-60.3%,-24.6%
SMILES,DT40 TDP1 no CPT,HT1080 IDH1KD tx,TDP1 cell CPT,TGFb SMAD3 inh,HepG2 tox,HT1080NT lethal
CC1CCN(S(=O)(=O)c2ccc(C(=O)Nc3ccccn3)cc2)CC1,?,-11.6%,-1.6%,-16.2%,-11.0%,-16.7%
CC(C)(C)c1ccc(-c2nc(SCCCOc3ccccc3)n3[nH]c(=O)cc3n2)cc1,?,.,?,.,-73.6%,.
O=C(NCc1ccc(F)cc1)c1cccnc1C(=O)O,-4.7%,17.0%,44.6%,3.4%,-3.0%,16.4%
CC1CCN(CC(=O)Nc2cccc(C(=O)Nc3cccc(C(F)(F)F)c3)c2)CC1,16.4µM*,23.1µM*,?,?,-55.5%,16.4µM*
CC(C)CN(C(=O)C1=COCCO1)c1c(N)n(Cc2ccccc2)c(=O)[nH]c1=O,8.0%,2.1%,3.0%,0.5%,26.1%,0.7%
CCc1nc2c(OCc3cccc(Cl)c3)cccn2c1N(C)C(=O)C(C)C,18.4µM*,-14.9%,16.4µM*,-5.7%,-49.3%,-21.3%
O=C(CCCCn1c(=O)c2ccccc2n(CC(=O)Nc2cccc(F)c2)c1=O)NCCc1ccccc1,-20.2%,.,-11.1%,-29.0%,-4.1%,.
Cc1ccc(NC(=O)[C@@H](NC(=O)c2cccc(S(=O)(=O)N3CCOCC3)c2)C(C)C)cc1C,11.6µM*,-7.0%,?,-20.7%,-26.2%,-9.2%
CCOc1ccc(CN(CCc2ccc3c(c2)OCO3)Cc2cc(OC)c(OC)cc2OC)cc1,14.6µM*,.,?,11.2µM*,-24.3%,.
O=C(c1ccccc1NS(=O)(=O)c1ccc(Br)s1)N1CCCC1,-1.1%,8.8%,-8.6%,-25.6%,-20.5%,1.5%
COc1ccc(CN2CCc3c([nH]c4ccccc34)C2)c(OC)c1C,?,14.6µM*,?,-0.5%,-21.0%,?
COc1ccc(CCN(C)C2CC(=O)N(c3ccccc3)C2=O)cc1OC (stereo unspecified),?,5.4%,9.2µM*,-5.3%,-0.7%,7.8%
CC1CCN(Cc2c(C(=O)N/N=C/c3cc(Br)ccc3O)nnn2-c2nonc2N)CC1,5.8µM*,2.31µM*,5.8µM*,?,-48.3%,3.66µM*
